# Screens: PubChem, National Center for Advancing Translational Sciences (NCATS)
# RGS12 GoLoco inh: inhibitors of human Gai1-RGS12 GoLoco interaction (red fluorophore); AID 880; 230,000 tested, 0.44% active; Potency, µM (series often up to 61.6 µM), for inactives: top-dose activity, negative = inhibition, usual class: inhibitors; Gai1:RGS12 GoLoco peptide FP, rhodamine, 10 min; P63096; active = well fitted inhibition curve with a large enough effect, not every such curve was filed as active; inactive = no such curve, though single readings can be large or run the other way; also: potency is read from the fitted curve at half-maximal effect; % is scaled to controls: 0 for no effect and ±100 for the full control effect; nearly all actives have a fitted effect of over 30% in size
# TRb-SRC2 inh: inhibitors of human thyroid hormone receptor beta-SRC2 interaction; P10828; TRbeta-SRC2 peptide binding, fluorescence polarization; receptor liganded with 1 µM T3; 280,000 tested, 0.065% active; AID 1469; Potency, µM (titrated, usually from 106 µM), for the others: at the highest dose activity change, negative = inhibition, usual class: inhibitors; active = well fitted inhibition curve with a large enough effect; inconclusive = small, poorly fitted or top-dose-only effect, or effect the other way;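 also: potency is read from the fitted curve at half-maximal effect; plate controls were bound peptide for no effect and peptide without receptor for full effect; nearly all actives have a fitted effect of over 50% in size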
#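 Human TRb LBD (0.6 uM) plus Texas Red-labeled SRC2 peptide (20 nM), 1uM T3, 5% DMSO, 5 hr at ambient temperature. Decreased polarization (555/632 nm) flags inhibition; data normalized to free and bound peptide controls.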
# Menin MLL FP TR: inhibitors of human menin-MLL interaction, mutant MLL peptide | O00255 | Menin + Texas Red MLL mutant peptide, fluorescence polarization | Potency, µM (series often up to 61.6 µM), inactives show at the top dose FP activity change, negative = inhibition, usual class: inhibitors | 270,000 tested, 0.23% active | AID 1768; active = well fitted inhibition curve with a large enough effect in the polarisation, with a control signal flat, not every such curve was filed as active; inconclusive = small, poorly fitted or top-dose-only effect, or effect the other way, or a change in a side signal; inactive = no such curve, though single readings can be large or run the other way; the % refers to the polarisation; also: potency is read from the fitted curve at half-maximal effect; % of control where 0% means no effect
# TexasRed fluor: counter-screen for TRb-SRC2 inhibitors: fluorescence interference; Potency, µM (highest dose often 106 µM), for inactives: at the top dose fluorescence change, negative = quenching; TRb/SRC2 Texas Red total fluorescence interference; 280,000 tested, 0.29% active; active = well fitted curve in either direction with a large enough effect; inconclusive = small, poorly fitted or top-dose-only effect; also: potency is read from the fitted curve at half-maximal effect; % is scaled to controls: 0 for no effect and ±100 for the full control effect
#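 Human TRb ligand-binding domain at 0.6 uM with 20 nM Texas Red SRC2 peptide in Tris buffer containing 1 uM T3 and 5% DMSO, incubated with compound 5 h at ambient temperature. Total fluorescence (555/632 nm) calculated as parallel + 2 × perpendicular.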
# CXXC DNA block: blocks binding of human MLL CXXC domain to DNA | 290,000 tested, 0.037% active | Q03164 | AID 2662 | MLL-CXXC / FITC-HOXA9 DNA fluorescence polarization | Potency, µM (doses to about 115 µM), for the others: at the top dose activity change, negative = inhibition, usual class: inhibitors; active = well fitted inhibition curve with a large enough effect in the polarisation, with a control signal flat, not every such curve was filed as active; inconclusive = small, poorly fitted or top-dose-only effect, or effect the other way, or a change in a side signal; inactive = no such curve, though single readings can be large or run the other way; the % refers to the polarisation; also: potency is read from the fitted curve at half-maximal effect
#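 Steps: dispense CXXC domain solution (7 uM) → pin compounds or unlabeled HOX-A9 DNA control → 5 min ambient → add FLSN-HOX-A9 solution (50 nM) → spin → 30 min ambient → fluorescence polarization. Tris pH 7.5/NaCl/DTT/BSA buffer.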
# Menin MLL FP FL: menin-MLL binding inhibition, fluorescein peptide; FP activity change, % at 61.4 µM; 290,000 tested, under 10 active; Fluorescence polarization, fluorescein-MLL peptide displacement from menin; active = well fitted curve in the direction sought with a large enough effect in the polarisation, not every such curve was filed as active; inconclusive = small, poorly fitted or top-dose-only effect, or effect the other way, or a change in a side signal; inactive = no such curve, though single readings can be large or run the other way; the % refers to the polarisation; also: % of control where 0% means no effect
# Active calls of the source: *; ? = inconclusive; · = no result shown; ! = not confirmed by another sample; [ ] = remark or other dose. Most compounds without a hit are left out; they make up all but 0.5% or so of the library.
SMILES,RGS12 GoLoco inh,TRb-SRC2 inh,Menin MLL FP TR,TexasRed fluor,CXXC DNA block,Menin MLL FP FL
Cc1ccc2nsnc2c1NS(=O)(=O)c1c(C)ccc2nsnc12,-5.7%,-4.2%,2.4%,1.8%,-4.3%,11.5
O=C(O)/C=C\c1c2ccc(=O)c(O)c-2oc2c(O)c(O)ccc12,0.891µM*,·,·,·,·,·
C=CC(C)(CCC=C(C)C)OC(C)=O (stereo not drawn),·,-3.2%[201 µM],·,-4.5%[201 µM],·,·
COc1ccc(C2C(C(=O)c3cccs3)=C(O)C(=O)N2c2nncs2)cc1 (stereo not drawn),1.78µM*,1.0%,6.6%,1.5%,?,?
C[N+]1(CCCCC[N+]2(C)CCCC2)CCCC1,6.6%,7.6%,2.2%,-10.0%,-9.4%,6.4
CCCNC(=O)Cn1c(=O)/c(=C\c2ccc(-c3ccc([N+](=O)[O-])cc3)o2)s/c1=C\C(=O)C(C)(C)C,33.1%,3.3%[53 µM],17.8µM*,-1.3%[53 µM],1.5%,?
BrC1CCC(Br)C(Br)CCC(Br)C(Br)CCC1Br (stereo not drawn),·,-5.5%[201 µM],·,-3.2%[201 µM],·,·
O=C(O)CCCNc1cc(N2CCC3(CC2)OCCO3)c2noc3c2c1C(=O)c1ccccc1-3,125.6%,22.4µM*,?,44.7µM*[fluorescent],?,?
CCCCCCCCCCCCCCCO,·,7.6%[201 µM],·,-4.4%[201 µM],·,·
CN(C)C(=O)c1ccc(-c2cc(Nc3ccccc3)ncn2)cc1,9.8%,·,11.9%,·,·,-0.1
CN(C)C(=O)Nc1ccc(Oc2ccc(Cl)cc2)cc1,·,-8.4%,3.8%,-3.5%,·,-1.7
O=C1c2ccccc2-c2onc3ccc(NCc4ccco4)c1c23,11.2µM*,35.5µM*,?,44.7µM*[fluorescent],?,?
OCC1OC([S-])[C@H](O)C(O)C1O.[Au+] (stereo partly drawn),-8.5%,?,5.4%,12.6µM*[quencher],-10.5%,-1.1
O=C(Cn1c(=O)oc2cc(S(=O)(=O)N3CCCC3)ccc21)NC1CCCc2ccccc21 (stereo not drawn),9.6%,16.9%,31.6µM*,-3.1%,23.3%,6.5
O=C1c2ccc(O)c(O)c2C(=O)c2c(O)ccc(O)c21,-25.3%,25.1µM*,·,44.7µM*[fluorescent],·,·
COc1ccc2c(c1)CCc1c(C(=O)Nc3c(C)nn(Cc4c(Cl)cccc4Cl)c3C)noc1-2,·,-8.2%,·,0.0794µM*[quencher],·,·
COc1ccc(NS(=O)(=O)c2cc(NC(=O)c3ccco3)ccc2N2CCCCC2)cc1,8.91µM*,5.3%,16.4%,0.2%,0.1%,4.1
CCOC(=O)N1CCN(c2cc(NCCC(=O)O)c3c4c(onc24)-c2ccccc2C3=O)CC1,141.6%,28.2µM*,?,12.6µM*[fluorescent],?,?
C[N+](C)(C)CCCCCCC(=O)/C=N/O,1.78µM*,-2.8%,10.4%,-2.0%,1.5%,5.8
CCOc1ccc(C(c2c(O)cc(C)n(Cc3ccco3)c2=O)N2CCCCC2)cc1 (stereo not drawn),·,9.0%,·,-1.7%,·,·
CC1CCC(C(C)C)C(OCC[N+](C)(C)C)C1 (stereo not drawn),3.98µM*,1.1%,-1.9%,-17.5%,0.0%,-1.1
O=C(c1ccccc1)N1N=C(c2ccccc2O)CC1c1ccccc1 (stereo not drawn),·,·,28.2µM*,·,?,3.0
O=c1/c(=C\c2cc([N+](=O)[O-])cc([N+](=O)[O-])c2O)sc2nc3ccccc3n12,160.0%,16.1%,?,44.7µM*[quencher],-4.3%,?
COc1ccc(-c2nn(-c3ccccc3)cc2/C=C/C(=O)OCC(=O)Nc2cccc(C#N)c2)cc1,-31.0%,5.1%,?,7.1%,13.2%,-1.8
Cc1ccc(NC(=O)N2CCc3cc(S(=O)(=O)N4CCC(C)CC4)ccc32)cc1F,·,-17.0%,·,28.2µM*[quencher],·,·
SMILES,RGS12 GoLoco inh,TRb-SRC2 inh,Menin MLL FP TR,TexasRed fluor,CXXC DNA block,Menin MLL FP FL
CCc1ccc(S(=O)(=O)c2cn(C)c3cc(N4CCCC4)c(F)cc3c2=O)cc1,·,6.7%,·,7.7%,·,·
CC1=C(c2ccc(C(C)C)cc2)S(=O)(=O)N=C1N1CCC(C(=O)NCCc2ccco2)CC1,·,-18.8%,·,25.1µM*[quencher],·,·
COc1cc2c3nnc(-c4ccc(F)cc4)c-3cn(Cc3ccccc3F)c2cc1OC,46.9%,-1.2%,-10.0%,-2.2%,?,?
CC1CCN(S(=O)(=O)c2cc(C(=O)NCc3ccccc3)n(C)c2)CC1,·,-4.8%,·,4.0%,·,·
CCNc1ccc2noc3c2c1C(=O)c1ccccc1-3,3.98µM*,14.1µM*,?,44.7µM*[fluorescent],?,?
Cn1nnnc1SCCCNCc1cccc(OCc2ccc(F)cc2)c1,·,-26.2%,·,0.891µM*[quencher],·,·
COc1ccc2[nH]c3c4c(ccc3c2c1)C(=O)C=CC4=O,22.4µM*,-6.7%,·,-13.5%,1.1%,12.4
c1ccc2cc3ccccc3cc2c1,·,-1.8%[201 µM],·,-5.4%[201 µM],·,·
CC(C)N=c1cc2n(-c3ccc(Cl)cc3)c3ccccc3nc-2cc1Nc1ccc(Cl)cc1,10µM*,-5.8%[53 µM],?,2.7%[53 µM],-5.2%[51.4 µM],-13.1[24.8 µM]
CCOC(=O)COc1ccc(CC)cc1C(=O)c1ccn2nc(-c3ccccc3)cc2n1,·,2.3%,·,3.7%,·,·
Cc1cc2c(cc1NS(=O)(=O)c1ccc(Br)cc1)n(C)c(=O)c(=O)n2C,·,-20.6%,·,2239µM*[quencher],·,·
CCCc1ccc(-c2ccc(C(=O)Oc3ccc(Br)cc3)cc2)nc1,·,-27.1%[53 µM],·,0.0355µM*[quencher],·,·
O=C(O)[C@@H]1[C@@H](C(=O)NCc2ccncc2)[C@@H]2C=C[C@@H]1O2,-0.7%[14.2 µM],·,·,·,·,·
CC[n+]1c(/C=C/N(C)c2ccccc2)oc2ccc(Cl)cc21,-8.0%,9.3%,?,2.3%,18.4%,6.0
COC(=O)c1ccc(C23CC2(C(NP(=O)(c2ccccc2)c2ccccc2)c2ccccc2)C3)cc1 (stereo not drawn),1.41µM*,3.2%,-2.4%,-9.1%,·,17.4
O=C1c2ccccc2-c2onc3c(Oc4ccccc4)cc(O)c1c23,112.8%,-11.9%,·,35.5µM*[fluorescent],7.0%,3.2
CCC1Cc2cc(O)ccc2C2=C1c1ccc(O)cc1CC2CC (stereo not drawn),·,2.7%,?,2.1%,·,-0.9
CCSc1nc2sc3c(c2c(=O)n1-c1ccc(C)c(Cl)c1)CCN(C(C)=O)C3,·,-5.5%,·,-2.1%,·,·
O=C(O)c1cc([N+](=O)[O-])c(Sc2nc3ccccc3[nH]2)c([N+](=O)[O-])c1,·,·,7.1%,·,-10.8%,-18.3
CC(C)c1ccc(NC(=O)CCS(=O)(=O)c2ccc(Br)s2)cc1,·,?,·,28.2µM*[quencher],·,·
COc1cc(OC)cc(OC)c1,17.8µM*,1.0%,-5.1%,-1.0%,0.2%,-0.6
CCc1ccc(NC(=O)c2sc3nc(C)c(Cl)c(C)c3c2NC(=O)c2ccccc2OC)cc1,·,-9.2%,·,10µM*[quencher],·,·
Cn1cc(C(=O)NCc2ccccc2)c(=O)c2cc(S(=O)(=O)N3CCCCCC3)ccc21,·,-8.7%,·,?,·,·
O=C(O)CCCNc1cc(N2CCN(C(=O)c3ccco3)CC2)c2noc3c2c1C(=O)c1ccccc1-3,·,·,15.8µM*,·,?,?
CC(C)CCCCCCCCCCCCCCC(=O)O,·,8.9%[201 µM],·,-1.8%[201 µM],·,·
